An excerpt weighted towards active compounds, which were near 7.5% of everything screened.
SMN2 splice enh: increases expression of the SMN2 splice variant. HEK293 SMN2-luciferase splicing reporter, luminescence, 30-36 h. Potency, µM (titrated, usually from 46.1 µM), usual class: activators. 210,000 compounds, 2.8% hits; further: nearly all actives have a fitted effect of over 55% in size
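HEK293 cells carry an SMN2 […]–luciferase reporter in which exon 7 inclusion puts luciferase in frame. Cells were plated 10-12 h before compound addition, then incubated 30-36 h at 37C. ONE-Glo luminescence was read; sodium butyrate at 4.5 mM final served as control.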
ELG1 genotoxic: induces genotoxicity in HEK293T cells with luciferase-tagged ELG1; HEK293T ELG1-luciferase reporter, luminescence, 16 h; Potency, µM (titrated, usually from 46 µM), usual class: activators; 330,000 compounds, 1.3% hits; AID 504466; further: nearly all actives have a fitted effect of over 60% in size
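Screening used a luciferase reporter fused to human ELG1 in HEK293T cells. Luminescence was read on a CCD plate imager after 16 hr exposure and 30 min ONE-Glo incubation.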
NPC1 promoter act: activates the NPC1 promoter | Huh7 NPC1 promoter luciferase reporter, 24 h | Potency, µM (doses to about 9.22 µM), actives largely listed as activators | 320,000 compounds, 2.4% hits | AID 485313; further: nearly all actives have a fitted effect of over 60% in size
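Luminescence read-out of NPC1 promoter-driven luciferase in stably transfected Huh7 cells; compounds delivered in DMSO and left 24 h at 37C, 5% CO2, qHTS titration format.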
Rab9 promoter act: activators of Rab9 promoter | Huh7 Rab9 promoter-luciferase reporter, luminescence, 24 h | Potency, µM (top dose mostly 9.22 µM), hits mostly activators | 320,000 compounds, 2.8% hits; further: nearly all actives have a fitted effect of over 60% in size
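Huh7 reporter line, Rab9 promoter upstream of luciferase. Compound exposure 24 h at 37 °C in reduced-serum medium with 10% FBS. Read-out: luminescence.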
FLuc counter: firefly luciferase modulation, counter-screen for miR-21 project. Potency, µM (doses to about 57.5 µM), most hits filed as inhibitors. P08659. purified FLuc, Km substrates, luminescence inhibition. 360,000 compounds, 6.9% hits. AID 588342; further: nearly all actives have a fitted effect of over 55% in size
Target sequence (P08659 whole entry, looked up): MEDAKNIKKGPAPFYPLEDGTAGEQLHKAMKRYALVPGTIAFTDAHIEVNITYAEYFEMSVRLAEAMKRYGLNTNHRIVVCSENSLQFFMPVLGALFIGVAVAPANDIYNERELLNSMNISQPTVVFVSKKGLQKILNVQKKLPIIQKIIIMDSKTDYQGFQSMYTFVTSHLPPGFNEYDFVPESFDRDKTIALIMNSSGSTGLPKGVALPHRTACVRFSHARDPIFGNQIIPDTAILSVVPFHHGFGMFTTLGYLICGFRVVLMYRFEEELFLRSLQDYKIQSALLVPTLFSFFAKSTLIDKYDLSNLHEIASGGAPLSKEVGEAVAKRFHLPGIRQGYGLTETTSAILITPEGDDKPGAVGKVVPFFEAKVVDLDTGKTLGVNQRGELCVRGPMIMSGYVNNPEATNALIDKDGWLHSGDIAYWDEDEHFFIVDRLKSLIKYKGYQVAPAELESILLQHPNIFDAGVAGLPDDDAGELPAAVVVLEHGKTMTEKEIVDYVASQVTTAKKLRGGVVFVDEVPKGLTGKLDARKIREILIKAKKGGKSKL
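Purified P. pyralis luciferase, 10 nM final, with Km-level 10 uM D-luciferin and 10 uM ATP in 50 mM Tris acetate pH 7.5, 10 mM Mg acetate, 0.01% Tween-20, 0.05% BSA; 6-point qHTS titration about 60 µM downward; luminescence read.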
A number is an active result; n = inactive; u = inconclusive; x = not tested or not shown; [ ] = dose if it differs, or a comment. The call rests on the fitted dose curve; in most records, active means well fitted curve in the direction sought with a large enough effect; inconclusive means small, poorly fitted or top-dose-only effect, or another doubt; inactive means no such curve, though single readings can be large; an effect the other way counts as inactive or inconclusive.

SMILES	SMN2 splice enh	ELG1 genotoxic	NPC1 promoter act	Rab9 promoter act	FLuc counter
COc1cc(SC)ccc1C(=O)Nc1cc(C)c(OCC(=O)N2CCOCC2)c(C)c1	x	n	n	n	6µM
CC(=O)N1CCCN(C(=O)c2ccc3nc(Cc4ccccc4F)oc3c2)CC1	x	n	n	n	n
CCCN1C=CC(=C2C(=O)c3ccccc3C2=O)C=C1	n	n	3.2e-05µM	0.0003µM	0.067µM
Cc1ccc(C)c(NC(=O)Cn2c(=O)nc(-c3ccccc3)c3ccccc32)c1	x	x	x	x	n
Cc1nc(CN2CCCCC2)cc(=O)[nH]1	n	n	n	n	n
CCOc1ccc(NC(=O)c2oc3ccccc3c2NC(=O)c2cc(C)cc(C)c2)cc1	n	x	x	x	n
COc1ccc(-c2noc(-c3cccs3)n2)cc1OC	x	u	1.26µM	1.58µM	2.39µM
CCOc1ccc(-c2c(=O)n(OCc3nc4ccccc4[nH]3)c3ccccc3[n+]2[O-])cc1	x	n	n	n	17µM
COc1ccc(Br)c(C(=O)Nc2nc3ccccc3[nH]2)c1	x	n	u	u	n
Cc1cccc(NC(=O)Cc2c(F)cccc2Cl)n1	x	u	2.5µM	3.2µM	15µM
COc1ccc(C)cc1NC(=O)CSc1nnnn1C1CCCC1	x	n	n	n	n
c1ccc(-c2cnc(-c3cccnc3)o2)cc1	n	u	u	u	15.1µM
Cc1oc(-c2ccc3c(c2)OCCO3)cc1C(=O)O	n	n	n	n	2.4µM
CCOC(=O)Cc1csc(NC(=O)/C=C\c2ccccc2)n1	n	n	n	n	5.4µM
COc1c(C2=CC(=O)N(C)C2=O)c2c(n1C)C(=O)c1ccccc1C2=O	n	x	x	x	x
CN(C)S(=O)(=O)c1ccc(-c2ccccc2)cc1	n	n	n	n	n
COc1cccc(N2CCN(C(=O)c3cc4c(s3)-c3c(C)cccc3OC4)CC2)c1	n	x	x	x	n
Cc1ccc(C)c(OCc2cc(C(=O)N3CCN(c4ccccc4)CC3)no2)c1	x	n	2.8µM	4µM	19µM
CC(C)C(=O)Nc1nc(-c2ccc([N+](=O)[O-])cc2)cs1	n	n	n	n	u
CCOC(=O)c1c(C)[nH]c(C)c1C(=O)CSc1nnc(-c2ccncc2)n1Cc1ccccc1	n	n	n	n	n
Cc1ccc(-n2ncc(C(=O)NCCN3CCOCC3)c2C2CCN(C(=O)OC(C)(C)C)CC2)c(C)c1	x	x	x	x	n
COc1ccccc1NC(=O)c1ccc(-c2ccc(Br)cc2)o1	n	n	n	n	8.5µM
COc1cccc(NC(=O)c2ccc3c(O)c(S(=O)(=O)c4ccccc4)c(=O)[nH]c3c2)c1	x	n[9.26 µM]	n	n	19µM
N#CC1(c2ccccc2)CCN(S(=O)(=O)c2ccc(OC(F)(F)F)cc2)CC1	x	n	n	n	n
O=S(=O)(c1ccccc1)c1nnn2c1nc(NCc1cccs1)c1sccc12	x	x	x	x	n
SMILES	SMN2 splice enh	ELG1 genotoxic	NPC1 promoter act	Rab9 promoter act	FLuc counter
Cc1cccc(CC(C)NC(=O)c2oc3c(F)cccc3c2C)n1 (stereo not drawn)	x	n	n	n	n
COc1cccc(C(=O)Nc2cccc(C(=O)N3CCOCC3)c2)c1	n	n	n	n	n
Cc1ccc(C)c(CNC(=O)c2ccc3c(c2)nc2n3CCCCC2)c1	x	x	x	x	15.1µM
Cc1ccnc(NC(=O)c2ccc(OCC3CCCO3)cc2)c1 (stereo not drawn)	x	u	0.282µM	0.126µM	0.953µM
CCNc1nc(-c2ccc(Cl)cc2)cs1	n	u	3.5µM	2.2µM	3.4µM
CCOC(=O)Cc1csc(NC(=O)COc2ccc(OC)cc2)n1	n	n	n	n	19µM
Cc1ccc(-c2nnc(Nc3ccc(F)cc3)c3ccccc23)cc1S(=O)(=O)N1CCN(C)CC1	n	x	x	x	n
O=C(OCCOc1ccccc1)c1n[nH]c2ccccc12	x	u	3.5µM	2.2µM	6µM
COc1cc(/C=N/NC(=O)c2cccs2)ccc1O	x	21µM	n	u	11µM
COc1ccc(/C=N/Nc2ccc(C(=O)O)cc2)cc1Br	n	u	u	u	0.67µM
COc1ccc(-c2cc(-c3ccc(OC)cc3)[nH]n2)cc1	n	u	2.82µM	u	8.49µM
Cc1ccc(OCc2cc(=O)n3ccsc3n2)c(NC(=O)c2ccco2)c1	x	x	x	x	n
Oc1ccc(-c2nc3ccc4ccccc4c3c3c2CCC3)cc1O	n[1.84 µM]	n	n	n	23.9µM
O=C(O)c1ccc(-n2cc(C(=O)c3ccccc3O)cn2)cc1	x	n	n	n	15.1µM
Brc1ccc(-c2csc(N3CCCCCC3)n2)cc1	x	n	n	n	8.49µM
CCc1nc2sc3c(c2c(=O)o1)CCCC3	n	u	n	n	u
N#Cc1cccc(NC(=O)C2CCN(c3ncccn3)CC2)c1	n	x	x	x	n
COCCNc1nnc(SC(C)C(=O)Nc2ccc(-c3nc4ccc(C)cc4s3)cc2)s1 (stereo not drawn)	x	u	1.6µM	0.28µM	3µM
CN1CCN(c2ccccc2NC(=O)c2ccc([N+](=O)[O-])cc2Cl)CC1	n	n	n	n	n
O=C(Nc1ccncc1)c1cccc(S(=O)(=O)N2CCc3ccccc32)c1	x	n	n	n	n
CCc1ccc(-n2nc3ccc(NC(=O)COc4ccc(OC)cc4)cc3n2)cc1	u	x	x	x	n
Cc1c(Cl)cccc1NC(=O)CSc1cc(-c2ccccc2)ncn1	x	x	x	x	n
O=[N+]([O-])c1cc(/C=N/N2CCCCC2)ccc1Cl	u	u	n	u	u
CCOC(=O)c1c(C)[nH]c(C)c1C(=O)CSc1nnc(-c2ccco2)n1Cc1ccccc1	35µM	n	n	n	n
FC(F)(F)c1cccc(-n2c(Cn3nnc4ccccc43)n[nH]c2=S)c1	x	n	n	n	n
SMILES	SMN2 splice enh	ELG1 genotoxic	NPC1 promoter act	Rab9 promoter act	FLuc counter
CCCCC(=O)Nc1cccc(-c2cn3ccsc3n2)c1	n	n	n	n	15.1µM
CCn1c(=O)n(-c2ccc(F)c(Cl)c2)c(=O)c2sc3ccccc3c21	n	x	x	x	n
O=C(NNC(=O)c1ccccc1OCc1ccccc1Cl)c1csc(N2CCOCC2)n1	x	u	n	n	u
N#CCc1nc2ccccc2c(=O)[nH]1	x	n	n	n	n
CCOC(=O)N1CCN(c2nc(-c3ccc(Cl)cc3)cs2)CC1	n	u	n	n	16.9µM
CCOC(=O)c1ccc(-c2ccc3c(c2)CCC3)nc1C	x	3.66µM	1.58µM	1µM	1.51µM
N#Cc1ccccc1OCC(=O)NC(=O)NCc1ccco1	x	u	u	u	19µM
Cc1cc(NCCCn2ccnc2)n2nc(C)c(-c3ccc(Cl)cc3)c2n1	x	n	n	n	15.1µM
O=C(CC1CCCCC1)Nc1ccc(-c2ccc3nncn3n2)cc1	n	n	n	n	n
O=C(CSc1nnc(NC(=O)c2c(F)cccc2F)s1)NC1CC1	x	n	n	n	n
Fc1ccc(NC(=S)Nc2nccs2)cc1	u	n	u	3.5µM	21µM
